In all, about 48,000 compounds went through this assay and about 13,000 (27%) showed an effect of 50% or more. The list shows a part of the results.

The subject of the test is Wolbachia pipientis. The test can be described thus: Anti-Wolbachia Cell-Based Screen. It is filed as functional. Set-up: scale not given: in the data most compounds retested in dose-response had high values. To be noted: 5 µM.
Turning to `COc1ccc(CN[C@@H]2CO[C@H](CNC(=O)N3CCOCC3)[C@H]2O)cc1`, the “Percent Effect” value was 3.527%.

For `Cc1cccnc1CC(C)N(C)C(=O)c1cccs1` (stereo not given), the “Percent Effect” value is listed as -6.366%.

For the compound `CSc1ccc2cc(CN(C)CCc3cn[nH]c3)c(=O)[nH]c2c1`, the “Percent Effect” value came out at 4.017%.

On to `CCn1ccnc1CN1CCCN(C(=O)C2(C#N)CCCCC2)CC1`, for which the “Percent Effect” value is -5.352%.

Take `Cc1nnc(CN(C)CC(=O)N2CCCC(C(F)(F)F)C2)n1C` (stereo not given): the “Percent Effect” value is -17.87%.

Regarding `CCN1C(=O)CC(c2cnn(C)c2)C12CCN(C(=O)c1ccoc1)CC2` (stereo not given), the “Percent Effect” value was 0.4401%.

As to `N#CCCNC(=O)CN1CC(n2cccn2)C1`, the “Percent Effect” value is 139.2%.

As for `COCCN(Cc1ccc(C)o1)C(=O)Nc1nnc(C(F)F)s1`, the “Percent Effect” value is -29.25%.

Consider `O=C(c1cc(-n2cccn2)ccn1)N1CCOc2ccncc21`, for which the “Percent Effect” value is -0.9385%.

For the compound `c1cnnc(N2CCCC(NCc3nc(-c4cccs4)no3)C2)c1` (stereo not given), the “Percent Effect” value amounted to -0.05894%.

`CN(C)C(=O)CO[C@H]1CN(Cc2ccc3c(c2)OCO3)[C@@H]2COC[C@H]12.O=C(O)C(F)(F)F`: the “Percent Effect” value is given as 108%.

`O=C(NCc1nnc2ccccn12)N1CCOC(c2ccsc2)C1` (stereo not given): the “Percent Effect” value is listed as -11.65%.

Turning to `O=C(O)c1cccc(CC2CCN(c3ncc(F)cn3)CC2)c1`, the “Percent Effect” value was 5.737%.

Turning to `Cc1cccc(N2CC[C@@H]3[C@@H](CO[C@H]3CNC(=O)c3ccco3)C2)n1`, the “Percent Effect” value was -1.973%.

Regarding `COCc1ncc(-c2nccn2CCS(C)(=O)=O)cn1`, the “Percent Effect” value is 120.2%.

`c1cc2n(n1)CC(CNCc1ccc(OC3CCCC3)nc1)CN2` (stereo not given): the “Percent Effect” value is reported as 90.58%.

Regarding `CCOc1cccc(C(=O)Nc2ccncc2)c1`, the “Percent Effect” value amounted to 88.42%.

On to `COC(=O)c1cccc(C2CNCCN2C)c1` (stereo not given), for which the “Percent Effect” value is on record as 77.97%.

Take `CS(=O)(=O)CCC(=O)Nc1ccsc1`: the “Percent Effect” value is given as -22.38%.

For `COCCSc1ccc(-n2cccn2)nn1`, the “Percent Effect” value is listed as 0.3938%.

As to `Cc1nc(N)sc1C(=O)N1CCC(C(O)Cc2ccccc2)CC1` (stereo not given), the “Percent Effect” value stood at 104.4%.

Take `Cc1ccc(N2CCCC(NCc3nc(C)c(C)o3)C2)nn1` (stereo not given): the “Percent Effect” value is reported as -3.745%.

Consider `Cn1c(=O)oc2cc(Nc3nccnc3C#N)ccc21`, for which the “Percent Effect” value is on record as -0.7115%.

For the compound `CCN(CC)C(=O)CCn1ncc2c(Cl)cccc21`, the “Percent Effect” value is reported as 18.4%.

Turning to `CN1CCOC(CNCCc2ccccn2)C1` (stereo not given), the “Percent Effect” value worked out at -2.338%.

Take `Cc1ccn(C)c(=O)c1NC(=O)N(C)Cc1cccc(OC(C)C)c1`: the “Percent Effect” value amounted to 2.513%.

Take `CC(C)N(C)Cc1ncn2c1CN(CC(=O)N(C)C)CCC2`: the “Percent Effect” value is -4.555%.

As to `CC(C)[C@@H]1CN(C2CCN(Cc3ccccc3)CC2)C[C@H]1NS(C)(=O)=O`, the “Percent Effect” value is reported as 57.6%.

Turning to `COc1ncc(NCc2csc(-c3ccco3)n2)cc1C(N)=O`, the “Percent Effect” value is -5.121%.

Regarding `CN1CCN(Cc2cnn(-c3ccccc3Cl)c2)[C@H]2CS(=O)(=O)C[C@H]21`, the “Percent Effect” value turned out to be 2.085%.

Regarding `CNC(=O)c1ncn2c1CN(CCC(C)C)S(=O)(=O)c1ccccc1-2`, the “Percent Effect” value was 5.918%.

For the compound `Cc1cc(C(=O)NCC(F)(F)F)c2c(C3CCCN3)noc2n1` (stereo not given), the “Percent Effect” value came out at 103.2%.

In the case of `CC1CCCCN1c1nc2c(c(=O)[nH]1)CCN(Cc1cccnc1)C2` (stereo not given), the “Percent Effect” value is on record as -7.907%.

For `CCOC(C)c1noc(CN2CCN(CC3CCCC3)CC2)n1` (stereo not given), the “Percent Effect” value is -4.058%.

Regarding `Cc1ccc(CN2Cc3nnn(C)c3C(COCC3CC3)C2)s1.O=C(O)C(F)(F)F` (stereo not given), the “Percent Effect” value is on record as 100.2%.

On to `CCC(C(=O)N(Cc1ccccn1)C1CCCCC1)n1cccn1` (stereo not given), for which the “Percent Effect” value was 5.317%.

`O=C(O)C(F)(F)F.O=C(O)C(F)(F)F.O=C(c1cccnc1)N1CCn2nnc(COc3cccnc3)c2C1`: the “Percent Effect” value was -17.53%.

For the compound `COCCN(Cc1ccccn1)C(=O)CC1OCCc2ccsc21` (stereo not given), the “Percent Effect” value is recorded as 1.398%.

Consider `NC(=O)CSCC(=O)NCC1CCCC1`, for which the “Percent Effect” value was determined as 107.6%.

`CC(=O)Nc1ccc(OCc2noc(C(=O)N3CCCC3)n2)cc1`: the “Percent Effect” value was found to be 120.5%.

As to `CCn1cc(CN2CCCN(C(=O)C3=NN(C)C(=O)CC3)CC2)cn1`, the “Percent Effect” value came out at 3.458%.

Consider `Cc1ccnc(NC(=O)CCNC(=O)c2ccccc2Cl)c1`, for which the “Percent Effect” value is reported as 8.062%.

`CN(Cc1nc(-c2cccnc2)no1)C(=O)c1cccn1C`: the “Percent Effect” value was -3.845%.

As to `CN(C)C(=O)N1Cc2nnn(C)c2C(COCC2CC2)C1` (stereo not given), the “Percent Effect” value is 7.957%.

`COCc1ccc(C(=O)N2CC[C@@](O)(COC)C(C)(C)C2)o1`: the “Percent Effect” value was 3.183%.

For the compound `O=C(CC1CCCC1)N1CCOC(c2nc(-c3ncccn3)no2)C1` (stereo not given), the “Percent Effect” value is 86.32%.

As to `CCCNC(=O)c1cc2c(s1)CCN2c1ncccn1`, the “Percent Effect” value was determined as 122.6%.

As for `CC(C)C(NC(=O)c1ccc(N2CCOCC2)nc1)c1cccs1` (stereo not given), the “Percent Effect” value is reported as 15.66%.

As to `c1cnn(C2CN(Cc3noc(C4CC4)n3)C2)c1`, the “Percent Effect” value is 20.24%.

Consider `COCCC(=O)N1CCCC1c1nc(C)c2c(n1)N(C)C(=O)CC2` (stereo not given), for which the “Percent Effect” value is 147.7%.

For `O=C(c1ccc[nH]1)N1CCc2c(cccc2S(=O)(=O)N2CCOCC2)C1`, the “Percent Effect” value is 94.62%.

`CN(CC(=O)Nc1ccccc1C(=O)NC1CC1)Cc1ccccc1Cl`: the “Percent Effect” value is listed as 6.232%.

With `Cn1cc(C[C@H]2[C@H](N3CCOCC3)CCN2c2ncc(F)cn2)cn1.O=C(O)C(F)(F)F`, the “Percent Effect” value is -13.6%.

For the compound `CCOCc1cccc(S(=O)(=O)N2CCSCC2)c1`, the “Percent Effect” value is recorded as 5.017%.

On to `COCCOc1ccnc(-c2noc([C@@H]3CCCN3C(C)C)n2)c1`, for which the “Percent Effect” value is -15.24%.

As for `CSc1ccc(NC(=O)COCc2ccccc2)nc1`, the “Percent Effect” value was -20.64%.

For the compound `Cc1n[nH]c(C2CN(C(=O)c3coc(Br)c3)CCO2)n1` (stereo not given), the “Percent Effect” value turned out to be -34.21%.

Regarding `CCOc1ncccc1C(=O)N1CCCCC1c1nccs1` (stereo not given), the “Percent Effect” value was 4.622%.

On to `CCOc1ncc(NC(=O)c2ccco2)c(OCC)n1`, for which the “Percent Effect” value is recorded as 6.887%.

Take `Cn1ccnc1C(=O)N1CCC2(CCCN2CC2CC2)CC1.O=C(O)C(F)(F)F`: the “Percent Effect” value was 5.734%.

As for `O=C1OCCN1CC(=O)N1C[C@H]2CC[C@@H]1CN(C(=O)c1cccnc1)C2`, the “Percent Effect” value is recorded as -9%.

On to `c1cc(-c2c[nH]c([C@@H]3COCCN3Cc3csnn3)n2)ccn1`, for which the “Percent Effect” value is listed as 7.154%.

`COc1coc(CN2CCCC(CCc3ccc(F)c(F)c3)C2)cc1=O` (stereo not given): the “Percent Effect” value is 29.51%.

For `O=C(C1CCCCC1)N1CCC(c2n[nH]c3nccnc23)CC1`, the “Percent Effect” value was 126.4%.

Take `CN1CC[C@@H]2[C@@H]1CCN2Cc1ccc2c(c1)OCO2`: the “Percent Effect” value is given as -14.63%.

As for `Cc1nn(C)c(C)c1CCn1cncc1-c1ccc2c(c1)CC(C)N2C.Cl` (stereo not given), the “Percent Effect” value is listed as 101.8%.

With `O=C(CN1C[C@H]2CC[C@@H]1CN(Cc1ccccn1)C2)NCc1cccs1`, the “Percent Effect” value is listed as 1.062%.

As to `CC(C)N1CCC2(CC1)CC(CC(N)=O)c1ccc(F)cc12.O=C(O)C(F)(F)F` (stereo not given), the “Percent Effect” value is 14.5%.

As to `Cc1ccc(F)cc1S(=O)(=O)NCc1cccc(CS(C)(=O)=O)c1`, the “Percent Effect” value stood at -14.38%.

Take `Cn1c(CN2CCCCC2)nnc1C1CCN(c2nccc(N)n2)CC1`: the “Percent Effect” value was -10.02%.

Source of the values: ChEMBL document CHEMBL3988442, “University of Dundee, Small-Polar-MMV Screening Library” (2021).
